Results from ChEMBL document CHEMBL4808148, “HDAC6 screening dataset using tau-based substrate in an enzymatic assay yields selective inhibitors and activators” (2021).
Values joined by “and” are separate entries in the source; they are usually repeats but may differ in a detail not shown here. Equal values may be shown once. Among all 5,600 compounds or so, about 150 (2.7%) showed an effect of 50% or more. For the sample, strong results were picked, then their nearest neighbours and some compounds at random. Positions of bridges follow the written chain, without caps; N, C: chain ends. Non-standard residues stand in square brackets, D forms with d. Residues, ends and D or L forms follow the SMILES beside them. *: point of attachment. NMeF = CN[C@@H](Cc1ccccc1)C(=O)O; X4 = CCC(C)C(N)C1=NC(C(=O)*)CS1; dOrn = NCCC[C@@H](N)C(=O)O

Assays:
[1] = biological target: T1, Protein deacetylase HDAC6 (Homo sapiens) (UniProt Q9UBN7); settings: at 10 µM
T1 sequence (whole entry): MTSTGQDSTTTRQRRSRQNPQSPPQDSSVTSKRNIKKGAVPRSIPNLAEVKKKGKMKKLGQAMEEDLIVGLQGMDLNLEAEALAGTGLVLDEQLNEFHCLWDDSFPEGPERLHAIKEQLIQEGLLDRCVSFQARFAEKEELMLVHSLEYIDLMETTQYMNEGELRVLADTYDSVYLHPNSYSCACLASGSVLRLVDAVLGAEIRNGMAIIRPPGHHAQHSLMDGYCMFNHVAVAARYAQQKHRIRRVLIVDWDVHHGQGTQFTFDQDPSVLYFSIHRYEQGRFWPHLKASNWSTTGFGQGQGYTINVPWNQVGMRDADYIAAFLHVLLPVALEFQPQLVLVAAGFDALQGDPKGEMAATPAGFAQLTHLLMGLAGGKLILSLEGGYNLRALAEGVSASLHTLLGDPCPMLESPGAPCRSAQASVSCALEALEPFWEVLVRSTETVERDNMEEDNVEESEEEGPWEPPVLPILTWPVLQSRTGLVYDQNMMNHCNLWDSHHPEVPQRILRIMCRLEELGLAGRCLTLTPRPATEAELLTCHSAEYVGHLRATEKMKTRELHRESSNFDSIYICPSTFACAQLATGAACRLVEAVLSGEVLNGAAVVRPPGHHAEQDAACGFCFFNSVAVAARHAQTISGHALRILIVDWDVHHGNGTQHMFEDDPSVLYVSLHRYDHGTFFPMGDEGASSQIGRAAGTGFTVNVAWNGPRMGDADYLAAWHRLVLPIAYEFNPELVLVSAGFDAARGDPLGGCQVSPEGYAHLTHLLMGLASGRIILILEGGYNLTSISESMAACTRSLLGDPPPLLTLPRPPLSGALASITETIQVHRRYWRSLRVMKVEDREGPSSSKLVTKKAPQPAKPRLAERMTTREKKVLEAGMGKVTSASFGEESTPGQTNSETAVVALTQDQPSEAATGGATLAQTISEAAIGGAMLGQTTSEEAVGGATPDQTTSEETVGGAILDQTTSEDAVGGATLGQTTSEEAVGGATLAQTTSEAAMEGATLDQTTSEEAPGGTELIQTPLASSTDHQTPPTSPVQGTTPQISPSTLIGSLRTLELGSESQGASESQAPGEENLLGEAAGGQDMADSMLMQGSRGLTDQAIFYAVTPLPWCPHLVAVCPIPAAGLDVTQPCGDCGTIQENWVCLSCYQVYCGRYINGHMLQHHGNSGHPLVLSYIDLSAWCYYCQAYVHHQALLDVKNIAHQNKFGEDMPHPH

[2] = biological target: Protein deacetylase HDAC6 (Homo sapiens) (UniProt Q9UBN7); settings: at 10 µM; remark: listed apart in the source

Molecule	inhibition [1]	inhibition [2]
CCCSc1ccc2[nH]c(NC(=O)OC)nc2c1	41.8%	–
CNC(=O)N(C)N=O	-4.29%	–
CCOC(=O)[C@H](CCc1ccccc1)N[C@@H](C)C(=O)N1Cc2cc(OC)c(OC)cc2C[C@H]1C(=O)O	-3.25%	–
CSCC[C@H](NC(=O)[C@H](CC(C)C)NC(=O)[C@@H](Cc1c[nH]c2ccccc12)NC(=O)[C@H](Cc1ccccc1)N(C)C(=O)[C@@H](Cc1c[nH]c2ccccc12)NC(=O)[C@@H](N)CCCNC(=N)N)C(N)=O (H-R[dW][NMeF][dW]LM-NH2)	-6.35%	–
O=C(/C=C/c1cccc(F)c1)NC1CC1	8.47%	–
O=[N+]([O-])c1cn2c(n1)OC[C@@H](OCc1ccc(-c3ccc(OC(F)(F)F)cc3)nc1)C2	4.86%	–
c1cnc(NCc2ccc(CNc3ncccn3)cc2)nc1	0.03%	–
Cc1cc(/C=c2/sc3nc4ccccc4n3c2=O)c(C)n1-c1ccccc1	-1.28%	–
COc1ccc(S(=O)(=O)N2CCCN(S(=O)(=O)c3ccc(OC)c(OC)c3)CC2)cc1OC	-6.17%	–
O=C(NO)c1cnc(N2CCN(S(=O)(=O)c3ccc4ccccc4c3)CC2)nc1	96.2%	–
COc1ccc(NS(=O)(=O)c2ccc(/N=N/c3ccc(O)c(C(=O)O)c3)cc2)nn1	-4.06%	–
NC[C@H]1O[C@H](O[C@H]2[C@H](O)[C@@H](O[C@H]3O[C@H](CO)[C@@H](O)[C@H](N)[C@H]3O)[C@H](N)C[C@@H]2N)[C@H](N)C[C@@H]1O	-5.82%	–
O=C(Oc1ccccc1)c1ccccc1O	59.6%	–
Cn1c(/C=C/C(=O)NO)ccc1/C=C/C(=O)c1cccc(F)c1	76.3%	–
CCC1OC(=O)CC(O)C(C)C(OC2OC(C)CC(N(C)C)C2O)C(CC=O)CC(C)C(=O)/C=C/C2(C)OC2C1C (stereo not drawn)	10.6%	–
O=C(CCCS)NC1CCN(C(=O)COc2ccc(Cl)cc2Cl)CC1	7.84%	–
O=C1C[C@@]2(C(=O)N1)C(=O)N(Cc1ccc(Br)cc1F)C(=O)c1cccn12	-2.35%	–
Cc1cccc(C)c1NC(=O)[C@H]1CCCCN1C	2.44%	–
C[C@H](N/C(=N/C#N)Nc1cccc2ncccc12)c1ccccc1	-5.84%	–
Cn1ncc2c(N3CCOCC3)nc(-c3cccc(O)c3)nc21	-1.99%	–
COLISTIN SULFATE, CHEMBL6067482	–	-5.33% and -3.72%
O=C(Nc1ccccc1C(=O)Nc1ccc(CCO)cc1)c1ccc([N+](=O)[O-])cc1	19.2%	–
CN1C[C@@H]2CN(c3ccc(-c4ccccc4)nn3)C[C@@H]2C1	57.6%	–
CC(C)C(=O)SCCCCC[C@H](NC(=O)OC(C)(C)C)C(=O)NC12CC3CC(CC(C3)C1)C2	52.4%	–
Cc1nc2cnc3ccc(C#Cc4cccnc4)cc3c2n1-c1ccc(C(C)(C)C#N)cc1	3.93%	–
COc1cc(C(=O)NCCCCCC(=O)O)cc(OC)c1OC	-4.19%	–
N=C(N)Nc1ccc(C(=O)Oc2ccc3cc(C(=N)N)ccc3c2)cc1	98.3%	–

Molecule	inhibition [1]	inhibition [2]
GADOBUTROL, CHEMBL2218860	–	27.5%
Cc1cc(/C=C2\SC(=O)N(c3ccccc3)C2=O)c(C)n1-c1cccnc1	66.1%	–
O=C(NN1C(=O)[C@@H]2[C@@H]3C=C[C@@H]([C@H]4C[C@@H]34)[C@@H]2C1=O)c1ccc(C(F)(F)F)cc1	3.03%	–
C[C@]12CC[C@@H](O)C[C@@H]1CC[C@@H]1[C@@H]2CC[C@]2(C)C(c3ccccc3)=CC[C@@H]12	-2.46%	–
CN[C@@H](CCCNC(=N)N)C(=O)O	-8.08%	–
O=C(CCBr)N1CC[N+]2(CC1)CC[N+]1(CCN(C(=O)CCBr)CC1)CC2	0.06%	–
CC(C)Oc1ccc(-c2nn([C@@H](C)c3oc4ccc(F)cc4c(=O)c3-c3cccc(F)c3)c3ncnc(N)c23)cc1F	2.17%	–
Cc1[nH]c(/C=C2\C(=O)Nc3cc(-c4ccccc4)ccc32)c(C)c1CCC(=O)O	96.4%	–
CC[C@H](NC(=O)c1c(O)c(-c2ccccc2)nc2ccccc12)c1ccccc1	2.06%	–
CNC[C@@H]1CC[C@@H](N)[C@H](O[C@H]2[C@H](O)[C@@H](O[C@H]3OC[C@](C)(O)[C@H](NC)[C@H]3O)[C@H](N)C[C@@H]2N)O1	-3.43%	–
O=C(Nc1ccc(S(=O)(=O)Nc2ccccc2Cl)c(Cl)c1)c1ccccn1	13.9%	–
O=C(CNC(=O)c1ccc(Cl)cc1)NO	1.88%	–
N=C1N[C@H]2[C@H](CS[C@H]2CCCCC(=O)O)N1	1.67%	–
CC(C)Oc1ccc(-c2cnc3c(-c4ccnc5ccccc45)cnn3c2)cc1	-1.97%	–
O=c1c2ccccc2[se]n1-c1ccccc1	52.4%	–
c1cc(-c2cnn3cc(-c4ccc(OCCN5CCCCC5)cc4)cnc23)ccn1	60.7%	–
C=CC(C)(O)CC[C@@H]1[C@@]2(C)CCCC(C)(C)C2CC[C@@]1(C)O (stereo partly drawn)	-4.8%	–
CC(C)c1ccc(C(=O)c2cccs2)c(SCCCCCCCCN(C)C)n1	3.78%	–
CC(=O)Nc1ccc(OC(C)=O)cc1	-1.45%	–
O=C(O)c1ccccc1S	-3.38%	–
Cc1ccc(-c2nn(C(C)(C)CNC(=O)c3ncccc3C)c3ncnc(N)c23)cc1	6.88%	–
CCCCCCCCC(=O)NCc1ccc(O)c(OC)c1	58.8%	–
CCC(C)C(N)C1=NC(C(=O)N[C@@H](CC(C)C)C(=O)N[C@H](CCC(=O)O)C(=O)N[C@H](C(=O)N[C@H]2CCCCNC(=O)[C@H](CC(N)=O)NC(=O)[C@@H](CC(=O)O)NC(=O)[C@@H](Cc3cnc[nH]3)NC(=O)[C@@H](Cc3ccccc3)NC(=O)[C@@H]([C@H](C)CC)NC(=O)[C@@H](CCCN)NC2=O)[C@@H](C)CC)CS1 (stereo partly drawn) (X4-L[dE]IK[dOrn][dI][dF][dH][dD]N; lactam 4-C)	25.1%	–
CN1C(=O)C(N2CCCCC2)S/C1=C\C(=O)O (stereo not drawn)	0.03%	–
O=C1NC(=S)NC(=O)C1C(=O)Nc1ccccc1	95%	–
CN1CCN(c2cccc(Nc3nc4c(-c5ccc(S(C)(=O)=O)cc5)cccn4n3)c2)CC1	-1.82%	–
